Assay outcomes (PubChem)
This is a sample that favours compounds with a hit; in the whole collection about 8.7% have one here.
Pf growth 96h = Primary qHTS for delayed death inhibitors of the malarial parasite plastid, 96 hour incubation. P. falciparum luciferase reporter growth, 96 h. Potency, µM (series often up to 28.7 µM), for the others: at the highest dose activity change, negative = inhibition, actives largely listed as inhibitors. hit rate 6.9% among 320,000. AID 504834, 2011
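Infected RBCs, 2% Hct / 0.05% parasitemia final; luciferase-reporter P. falciparum; cpd 96 h, 37 C, 5% CO2; luciferase detection reagent; luminescence.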
AMA1 RON2 block = qHTS for Inhibitors of AMA1-RON; Towards Development of Antimalarial Drug Lead: Primary Screen; Plasmodium falciparum AMA1 (3D7) - RON2 peptide interaction; AID 720542, 2013; hit rate 0.2% among 360,000; AlphaScreen AMA1-biotinylated RON2 peptide binding; Potency, µM (titrated, usually from 58.2 µM), for the others: top-dose activity change, negative = inhibition, hits mostly inhibitors;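 further: 0% = vehicle wells and -100% = peptide control; nearly all actives have a fitted effect of over 45% in size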
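AMA1 (3D7) with his tag at 25 nM final met compounds first, then biotinylated RON2 peptide at 25 nM; detection used donor plus acceptor beads, 10 µg/mL apiece, read by AlphaScreen after 30 min at room temperature.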
Vaccinia mCherry = qHTS for Stage-Specific Inhibitors of Vaccinia Orthopoxvirus: mCherry Reporter Primary qHTS | Vaccinia virus mCherry reporter infection, fluorescence | Potency, µM (titrated, usually from 36.5 µM), inactives show at the top dose activity change, negative = inhibition, usual class: inhibitors | hit rate 0.63% among 310,000; calls by dose curve; tested in A549 cells; further: nearly all actives have a fitted effect of over 35% in size
Pf growth 48h = Primary qHTS for delayed death inhibitors of the malarial parasite plastid, 48 hour incubation; hit rate 5.9% among 310,000; P. falciparum luciferase growth in erythrocytes, 48 h; Potency, µM (highest dose often 28.7 µM), inactives show at the top dose activity change, negative = inhibition, most hits filed as inhibitors
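Here the parasites carry a stable luciferase gene and grow inside erythrocytes in Albumax-based RPMI medium with compound for one erythrocytic cycle. Activity is scored as loss of luminescent signal.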
VACV Venus inh = qHTS for Stage-Specific Inhibitors of Vaccinia Orthopoxvirus: Venus Reporter Primary qHTS; hit rate 0.46% among 330,000; Potency, µM (top dose mostly 36.5 µM), without a hit: at the highest dose activity change, negative = inhibition, hits mostly inhibitors; Vaccinia virus Venus reporter expression, fluorescence; calls by dose curve; tested in A549 cells; further: nearly all actives have a fitted effect of over 30% in size
Starred values were filed as active, the others as inactive; i = inactive; ? = inconclusive; / = no result shown; ! = not confirmed by another sample; [ ] = remark or other dose. Unless noted, the call rests on the fitted dose curve; in most records, active means well fitted curve in the direction sought with a large enough effect; inconclusive means small, poorly fitted or top-dose-only effect, or another doubt; inactive means no such curve, though single readings can be large; an effect the other way counts as inactive or inconclusive. Unless noted, on the % scale 0 is the no-effect control and ±100 the full control effect; potency means the concentration at half of the fitted maximal effect.

SMILES | Pf growth 96h | AMA1 RON2 block | Vaccinia mCherry | Pf growth 48h | VACV Venus inh
Cc1cccc(N=N/C(=C\O)C(=O)c2cccs2)c1 | 12µM* | ? | -20% | ? | -13%
CC(C)NC(=O)COc1ccc(S(=O)(=O)N2CCCC2)cc1 | 1.5µM* | -7% | -12% | -16% | -11%
CC(=O)C1=C(c2ccccc2)NC(=O)NC1c1ccc(O)c(O)c1 (centres undefined) | 35% | -11% | ? | 30% | -10%
CCOc1ccccc1NC(=O)[C@@H](NC(=O)c1cccc(S(=O)(=O)N2CCOCC2)c1)C(C)C | ? | 12% | i | 13µM* | -10%
CCCC(=O)NC(c1ccco1)c1c(O)ccc2ccccc12 (centres undefined) | ? | -9% | / | ? | /
CCn1cc(C(=O)O)c(=O)c2cc(F)c(N3CCN(C(=O)Nc4ccccc4)CC3)cc21 | 5% | -4% | / | 0.47µM* | /
OC(COCC(F)(F)C(F)(F)C(F)(F)C(F)F)Cn1c2ccccc2c2ccccc21 (centres undefined) | -19% | 1% | ? | 12µM* | ?
CN(CCOc1ccccc1)CC(=O)Nc1ccc(Cl)c(S(=O)(=O)N(C)C)c1 | 9.3µM* | 7% | -14% | -19% | -6%
COc1cc(OC)c(N(C)S(=O)(=O)c2cccc(C(=O)NC3=NCCS3)c2)cc1Cl | ? | 93% | -17% | 10µM* | ?
N#Cc1cc2c(nc1SCC(=O)Nc1cc(Cl)ccc1Cl)C1CCN2CC1 | ? | -10% | / | ? | /
OC(COc1ccccc1)CN1CCN(C(c2ccccc2)c2ccccc2)CC1 (centres undefined) | 19% | -10% | / | ? | /
CCOC(=O)c1c(Nc2ccc(Cl)cc2)sc(/C=C2\C=Nc3ccccc32)c1O | / | 13% | -13% | 4.1µM* | -10%
CN(C)c1ccc(/C=C/c2ccnc3c(-c4ccccc4)cccc23)cc1 | / | / | -4% | / | -22%
CCc1ccc(NC(=O)C2=C(C)C(=O)OC23CCCCC3)cc1 | / | / | -2% | / | -4%
COc1ccc(OC)c(Nc2sc(C(=O)c3ccccc3)c(N)c2S(=O)(=O)c2ccccc2)c1 | / | / | -20% | / | -22%
CCCCCCCNC(=O)C1(CC2CC(c3cccc(Br)c3)=NO2)CCNCC1 (centres undefined) | 12µM* | -9% | ? | ? | 11µM*
CN1CCN(C(=O)CCN2C(=O)/C(=C\c3ccc(Cl)cc3)SC2=S)CC1 | 8.3µM* | 3% | / | -7% | /
Cc1cc(Cl)ccc1NC(=O)C1CCN(S(=O)(=O)c2ccc3[nH]c(=O)ccc3c2)CC1 | / | / | -6% | / | -5%
O=c1c2oc3ccccc3c2n(Cc2ccc(Cl)cc2)c(=O)n1Cc1ccco1 | / | / | -17% | / | -19%
COc1ccccc1C(O)P(=O)(OC1CCCCC1)OC1CCCCC1 (centres undefined) | -23% | -1% | -14% | ? | -5%
Cc1ccc(CSC2=NC(C)(C)Nc3ccccc32)c(C)c1 | / | / | i | / | -16%
CC1(C)CC(N2CCN(c3ccccc3)CC2)=CC(=[N+]2CCCC2)C1 | 6% | 9% | ? | 1.7µM* | ?
O=C(NCCCN1CCOCC1)Nc1ccc(Cc2ccc(NC(=O)NCCCN3CCOCC3)cc2)cc1 | 1.7µM* | -16% | -22% | 2.6µM* | -8%
Cc1sc(NC(=O)Cn2[nH]c(=O)c3ccccc3c2=O)nc1-c1ccccc1 | 12µM* | 55% | ? | ? | ?
CCn1cc(C(=O)O)c(=O)c2cc(F)c(N3CCN(C(=S)NC(=O)c4ccccc4F)CC3)cc21 | 6.6µM* | 45% | 0% | 4.1µM* | -12%
SMILES | Pf growth 96h | AMA1 RON2 block | Vaccinia mCherry | Pf growth 48h | VACV Venus inh
O=S(=O)(c1cccs1)N1CCC(CO)(Cc2ccc(Cl)cc2)CC1 | 0.74µM* | 4% | ? | 25% | -14%
Cc1cc(C(=O)NCC2CCC3(CCN(Cc4ccc(F)cc4)CC3)O2)n(C)n1 (centres undefined) | / | / | -6% | / | -3%
CCN(CC)c1ccc(C2NC(=O)NC(C)=C2C(=O)Nc2ccccc2)cc1 (centres undefined) | 2.6µM* | -10% | -5%[1.46 µM] | / | -4%
COc1cc(NC(=O)c2ccccc2)ccc1NC(=O)c1cc2ccccc2o1 | 37% | -3% | -24% | / | -8%
CC(=O)Nc1ccc(NC(=O)COc2ccc(S(=O)(=O)N3CCCC3)cc2)cc1 | ? | 8% | -3% | ? | -2%
CC(=O)CSc1nc(-c2ccccc2)[nH]c1S(=O)(=O)c1ccc(C)cc1 | / | / | -3% | / | -3%
O=C(C[C@H]1C(=O)N(CCc2ccccc2)C[C@@H]1Cc1ccccc1)Nc1ccccc1 | 10µM* | 0% | 1% | ? | -17%
CCn1cc(C(=O)NCC(C)C)c(=O)c2cc(F)c(N3CCN(C)CC3)cc21 | -18% | 14% | -14% | -9% | -4%
CCC(=O)Nc1cc(SCCO)cc([N+](=O)[O-])c1 | 12% | 5% | -10% | 43% | -6%
COc1ccc([C@@H]2C[C@H](c3ccccc3)Oc3cc(OC)c(OC)c(OC)c32)cc1 | ? | -22% | 2% | 9.3µM* | -10%
CC(C)n1c(=O)c(C=Nc2ccc(F)cc2)c(O)n(Cc2ccco2)c1=O | ? | 2% | ? | 15µM* | -11%
COC(=O)c1cc(NC(=O)c2cc3ccccc3o2)cc(C(=O)OC)c1 | -16% | 0% | / | -3% | /
COc1cc2c(cc1O)CC[n+]1cc3c(OC)c(OC)ccc3cc1-2 | 0.12µM* | -4% | -2% | 0.41µM* | 1%
COc1ccc(CCNC(=O)C(=O)NCCC2CCCCN2S(=O)(=O)c2ccccc2)cc1 (centres undefined) | 0% | -7% | -25% | 15µM* | -19%
COc1ccc(S(=O)(=O)NCCC(=O)NCc2ccccc2)cc1 | ? | 16% | i | -18% | -3%
COc1ccc(S(=O)(=O)N2CCC3(CC2)OCCN3S(=O)(=O)c2cccs2)cc1 | ? | 5% | 0% | ? | -20%
Cc1ccc2onc(CC(=O)N3CCN(c4cccc(C)c4C)CC3)c2c1 | / | / | -6% | / | -9%
COc1cc(NC(C)=O)ccc1NC(=O)c1cc2ccccc2o1 | 12µM* | 7% | / | 3% | /
Cc1c(CCOC(=O)c2ccccc2)sc[n+]1Cc1ccccc1 | -7% | 6% | -4% | 5.2µM* | 5%
O=C(c1ccccc1)c1nc2ccccc2n(CCCn2c(=O)c(C(=O)c3ccccc3)nc3ccccc32)c1=O | ? | -5% | / | 3.7µM* | /
COc1cc2c(cc1OC)C1O[C@](CCCCN3C(=O)c4ccccc4C3=O)(C2)OC2=C1C(=O)c1ccccc1C2=O | 0.34µM* | / | / | ? | /
O/N=C\c1ccc(-c2ccccc2)o1 | -25% | -21% | -14% | 70% | -4%
